Source: PubChem BioAssay AID2315 (National Center for Advancing Translational Sciences (NCATS), 2010)
Screen size: about 290,000 compounds; about 27,000 (9.3%) were called active. The full list was thinned out, with actives kept by preference. Values without a mark were called inactive. No stated cut-off is given here; in the data, active means inhibition mostly above about 28% (no sharp cut-off); inactive means mostly below about 43%.

Test: A qHTS for Small Molecule Inhibitors of Shiga Toxin; further: 0% is about no effect
Conditions: Vero cells, Shiga toxin protein synthesis inhibition reporter; at 38.7 µM, stronger effect = higher value

Row | SMILES | inhibition
1 | Cn1c(SCc2c(F)cccc2Cl)nnc1-c1cnccn1 | 119% (active)
2 | Cn1cccc1C(=O)Nc1nccs1 | 39.3% (active)
3 | O=C(COC(=O)C1CCCCC1)Nc1ccc([N+](=O)[O-])cc1 | 30.9%
4 | Cc1ccc(CNC(=O)C2CCCN2S(=O)(=O)c2ccc3c(c2)C(C)(C)C(=O)N3C)cc1 (configuration not stated) | -2.07%
5 | CCOc1cc(C2/C(=C(/O)c3ccc(S(=O)(=O)N4CCCCC4)cc3)C(=O)C(=O)N2CCOC)ccc1O (configuration not stated) | -10.6%
6 | CC(=O)c1c(C)oc2ccc(NS(=O)(=O)c3ccccc3)cc12 | -6.31%
7 | COc1ccccc1OCc1ccc(C(=O)N2CCN(C)CC2)o1 | 10.1%
8 | Oc1ccc(N=Nc2nccs2)c(O)c1 | 58.3% (active)
9 | Nc1ncc(-c2cc3ccccc3oc2=O)s1 | 85% (active)
10 | CCN(CC)Cc1cc(C(C)=O)ccc1O | -16.1%
11 | Cc1noc(C)c1-c1ccc2ncnc(NCc3ccc(F)c(F)c3)c2c1 | 10.1%
12 | CC(C)c1ccc(NC(=O)[C@@H](NC(=O)N2CC(=O)Nc3ccccc32)C(C)C)cc1 | -1.19%
13 | CCCc1cc(=O)oc2c(C)c(OC(C)C(=O)NCC(O)c3ccccc3)ccc12 (configuration not stated) | -4.11%
14 | O=S(=O)(NCC1CC1)c1ccc(F)c(Cl)c1 | 1.18%
15 | Cc1ccc(NC(=O)CN2CCC(C(N)=O)CC2)cc1[N+](=O)[O-] | 26%
16 | O=C(Cn1c(COc2ccccc2)nc2ccccc21)Nc1cc(Cl)c(Cl)cc1Cl | 3.93%
17 | COc1ccccc1NC(=O)CCC(=O)OC(C)C(=O)c1ccccc1 (configuration not stated) | -0.996%
18 | CCN(CC)c1ccc2oc(=O)c(C)nc2c1 | 22% (active)
19 | CCOc1ccc(CN2CCC(n3nccc3NC(=O)C3CC3)CC2)cc1CO | -3.78%
20 | Clc1ncn(CCOc2ccccc2)c1Cl | -16.2%
21 | COC(=O)c1ccc(C(=O)NC2CC(C)(C)Cc3c2cnn3-c2ccc(F)cc2)nc1 (configuration not stated) | 19.8%

Row | SMILES | inhibition
22 | CCCCn1c(O)c(C(CC)=NCc2ccco2)c(=O)[nH]c1=O | -7.37%
23 | O=C(N/N=C/c1ccccn1)c1cccnc1 | 39.2% (active)
24 | Cc1nc(C(=O)NCc2ccccc2)sc1C1(C)CC(c2cccnc2)=NO1 (configuration not stated) | -4.88%
25 | O=C(NNC(=O)c1ccccc1[N+](=O)[O-])Nc1ccccc1C(F)(F)F | -6.67%
26 | CN1C(=O)/C(=C/C=C2\SCCN2C)OC1=S | 70.4% (active)
27 | Cc1ccc(C)c(S(=O)(=O)Nc2cc(C)on2)c1 | -4.53%
28 | CCCc1nc2scc(-c3ccc(C)cc3)c2c(=O)n1N | 44.2%
29 | Cc1nn(Cc2ccccc2Cl)c(Cl)c1C(=O)OC(C(=O)NC(N)=O)C(C)C (configuration not stated) | 8.84%
30 | CCNC(=O)c1sccc1-n1cccc1 | -7.99%
31 | COc1ccc(NS(=O)(=O)c2cc3c(cc2C)N(C(C)=O)CCO3)cc1 | 0.181%
32 | Cc1cccc(NC(=O)c2ccc3nsnc3c2)c1C | 80% (active)
33 | CNC(=O)c1ccc2nc(NC(C)=O)sc2c1 | 45.1% (active)
34 | O=C(CCC(=O)c1cccs1)NC1CCCCCC1 | 29.7%
35 | Cc1ccc2c(N)c(C(=O)c3ccccc3)sc2n1 | 87.1% (active)
36 | COC(=O)c1ccc(C(=O)OC)c(NC(=S)N2CCCCC2)c1 | 12.8%
37 | COc1ccc(NS(=O)(=O)c2ccc(NC(=S)NC(=O)CC(C)C)cc2)cc1 | -7.41%
38 | C=CCn1cc(Cl)cc(C(=O)Nc2ccccc2)c1=O | 16.8%
39 | S=C(NCCc1ccccc1)NCC1CCCO1 (configuration not stated) | 0% (active)
40 | CC(N=Cc1nc(-c2ccccc2)oc1O)c1ccccc1 (configuration not stated) | 54.4% (active)
41 | COc1ccc(C2CC(=O)NC(=O)C2)cc1 | 1.04%
42 | O=[N+]([O-])c1cc(Br)c(O)c(/C=N/Nc2nc3ccccc3s2)c1 | 30.3%

Row | SMILES | inhibition
43 | O=S(=O)(Nc1ccccc1Br)c1cccs1 | 6.38%
44 | Cc1ccc(-n2ncc3c2CC(C)(C)CC3NC(=O)CCc2cnn(C)c2)cc1 (configuration not stated) | -4.16%
45 | S=C(NNC(=S)NC1CC2CCC1C2)NC1CC2C=CC1C2 (configuration not stated) | 38%
46 | CCOC(=O)C1C(c2ccc(Cl)cc2)NC(=S)NC1(O)C(F)(F)F (configuration not stated) | -9.88%
47 | Cc1c(C(=O)NCC(c2ccco2)N2CCCC2)oc2ccc(Cl)cc12 (configuration not stated) | 49.7%
48 | CCc1nn(CCCC(=O)NC(C)c2ccccc2)c(=O)c2cc3occc3n12 (configuration not stated) | 11.1%
49 | CCCCCCC(O)(CCN1CCCCC1)c1ccccc1 (configuration not stated) | -7.11%
50 | Cc1nc2ccc(C(=O)N/N=C/c3ccc(O)cc3)cc2[nH]1 | 22.1%
51 | O=c1c2ccccc2nnn1CSc1nnnn1-c1ccccc1 | 62.9%
52 | COC(=O)COc1ccc2c(=O)c(Oc3ccccc3Br)coc2c1 | -7.5%
53 | O=C(Nc1ccc(Cl)cc1)c1cccc(OC(=S)N2CCOCC2)c1 | 18%
54 | COC(=O)CN1C(=O)[C@H]2[C@@H](C3CC3)N3C(=O)CN(Cc4ccc(-c5ccccc5)cc4)C(=O)[C@@]3(Cc3ccccc3)[C@H]2C1=O | 9.74%
55 | COc1ccc(NC(=O)CSCc2ccc([N+](=O)[O-])cc2)cc1OC | -3.27%
56 | Cc1ccc(C(=O)NC(=S)Nc2ccccc2C)cc1 | 97.5% (active)
57 | Cc1cc(NC(=O)COc2ccc(Cl)cc2Cl)n(CCC#N)n1 | 87.8%
58 | CC(C)(C)c1ccc(/C=C/C(=O)NCCCn2ccnc2)cc1 | -13.7%
59 | CCOC(=O)C1CCCN(S(=O)(=O)c2ccc3c(c2)C(C)(C)C(=O)N3C)C1 (configuration not stated) | -10.9%
60 | O=C(COc1ccc(-n2cnnn2)cc1)Nc1ccccc1Cl | -8.42%
61 | CCC(C)[C@H](NC(=O)N1c2ccccc2NC(=O)[C@@H]1C(C)C)C(=O)N[C@@H](Cc1ccccc1)C(=O)O (some centres not stated) | -1.75%
62 | NC(=S)N/N=C/c1ccc([N+](=O)[O-])cc1 | 4.32%
